# Laboratory results as given in the supplement of paper PMC9694430.
# Several values for one entry are separate records, joined by “and”; a condition that tells them apart may be missing. Identical values can stand only once.
# Experiments:
# Experiment in all cases: thermal shift delta Tm vs DMSO control; higher = stronger stabilization (binding)
# Settings in all cases: 12.5 µM; protein concentration 2 µM
# LOC_OS02G45750-cb003 = system: LOC_OS02G45750-cb003
# Procedure, shortened: (§1)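 Heating from 25°C to 95°C at 0.05°C/s, fluorescence was recorded for 19.5 μl wells of 2 μM E. coli-expressed, purified rice kinase domain in 100 mM potassium phosphate pH 7.5, 150 mM NaCl, 10% glycerol and 5 × SYPRO Orange with compound in DMSO. Boltzmann fits gave melting temperatures for this differential scanning fluorimetry assay. The shift reported is the mean of three replicates against the DMSO-only protein.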
# LOC_OS02G54510-cb004 = system: LOC_OS02G54510-cb004
# Procedure, shortened: as §1
# LOC_OS03G04050-cb001 = system: LOC_OS03G04050-cb001
# Procedure, shortened: as §1
# LOC_OS03G12390-cb001 = system: LOC_OS03G12390-cb001
# Procedure, shortened: as §1
# LOC_OS03G27990-cb004 = system: LOC_OS03G27990-cb004
# Procedure, shortened: as §1
# LOC_OS03G50450-cb001 = system: LOC_OS03G50450-cb001
# Procedure, shortened: as §1
# LOC_OS03G50810-cb003 = system: LOC_OS03G50810-cb003
# Procedure, shortened: as §1
# LOC_OS04G35114-cb001 = system: LOC_OS04G35114-cb001
# Procedure, shortened: as §1
# LOC_OS04G38480-cb003 = system: T1, LOC_OS04G38480-cb003
# T1 sequence (whole entry): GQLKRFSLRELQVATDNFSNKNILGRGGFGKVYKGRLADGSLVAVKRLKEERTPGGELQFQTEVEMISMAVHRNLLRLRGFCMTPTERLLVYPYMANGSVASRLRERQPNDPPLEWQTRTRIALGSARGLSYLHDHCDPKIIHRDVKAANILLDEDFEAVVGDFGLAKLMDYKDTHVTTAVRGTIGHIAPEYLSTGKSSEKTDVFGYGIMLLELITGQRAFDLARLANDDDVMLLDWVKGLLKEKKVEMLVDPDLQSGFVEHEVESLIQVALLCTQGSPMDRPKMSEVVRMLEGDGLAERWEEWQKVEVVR
# Procedure, shortened: as §1
# LOC_OS04G41100-cb001 = system: T2, LOC_OS04G41100-cb001
# T2 sequence (whole entry): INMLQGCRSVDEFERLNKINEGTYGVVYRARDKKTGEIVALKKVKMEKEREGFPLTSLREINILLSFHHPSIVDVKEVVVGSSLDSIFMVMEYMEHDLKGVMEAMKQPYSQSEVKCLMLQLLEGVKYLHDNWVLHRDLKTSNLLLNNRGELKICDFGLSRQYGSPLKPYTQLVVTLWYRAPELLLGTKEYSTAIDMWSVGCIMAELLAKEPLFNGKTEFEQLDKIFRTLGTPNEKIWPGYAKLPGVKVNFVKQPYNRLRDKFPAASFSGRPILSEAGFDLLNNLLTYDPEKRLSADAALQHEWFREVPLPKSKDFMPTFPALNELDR
# Procedure, shortened: as §1
# LOC_OS04G57630-cb004 = system: LOC_OS04G57630-cb004
# Procedure, shortened: as §1
# LOC_OS05G07850-cb002 = system: LOC_OS05G07850-cb002
# Procedure, shortened: as §1
# LOC_OS05G16824-cb004 = system: LOC_OS05G16824-cb004
# Procedure, shortened: as §1
# LOC_OS05G28520-cb001 = system: LOC_OS05G28520-cb001
# Procedure, shortened: as §1
# LOC_OS05G30820-cb001 = system: LOC_OS05G30820-cb001
# Procedure, shortened: as §1
# LOC_OS05G43570-cb004 = system: LOC_OS05G43570-cb004
# Procedure, shortened: as §1
# LOC_OS06G16330-cb003 = system: LOC_OS06G16330-cb003
# Chain of LOC_OS06G16330-cb003 (as listed by the source): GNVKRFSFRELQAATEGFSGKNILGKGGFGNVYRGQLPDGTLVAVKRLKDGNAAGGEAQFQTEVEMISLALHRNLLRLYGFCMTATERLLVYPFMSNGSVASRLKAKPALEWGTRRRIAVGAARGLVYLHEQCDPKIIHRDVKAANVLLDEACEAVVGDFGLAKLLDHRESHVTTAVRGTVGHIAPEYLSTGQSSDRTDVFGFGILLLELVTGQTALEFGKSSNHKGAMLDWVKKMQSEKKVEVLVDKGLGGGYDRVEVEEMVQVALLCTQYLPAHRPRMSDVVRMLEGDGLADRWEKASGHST
# Procedure, shortened: as §1
# LOC_OS06G22820-cb001 = system: T3, LOC_OS06G22820-cb001
# T3 sequence (whole entry): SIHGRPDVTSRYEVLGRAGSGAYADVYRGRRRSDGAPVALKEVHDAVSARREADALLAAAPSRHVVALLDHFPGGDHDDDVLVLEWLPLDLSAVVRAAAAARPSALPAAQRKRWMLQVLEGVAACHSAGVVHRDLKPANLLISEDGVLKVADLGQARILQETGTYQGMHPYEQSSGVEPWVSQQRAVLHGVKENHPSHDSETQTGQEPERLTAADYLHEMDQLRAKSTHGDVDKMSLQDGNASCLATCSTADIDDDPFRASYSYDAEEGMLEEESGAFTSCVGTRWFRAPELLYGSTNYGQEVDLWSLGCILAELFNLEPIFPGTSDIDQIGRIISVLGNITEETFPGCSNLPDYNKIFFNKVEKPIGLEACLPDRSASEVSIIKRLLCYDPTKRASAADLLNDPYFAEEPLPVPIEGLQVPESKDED
# Procedure, shortened: as §1
# LOC_OS07G06570-cb004 = system: LOC_OS07G06570-cb004
# Procedure, shortened: as §1
# LOC_OS07G07230-cb001 = system: LOC_OS07G07230-cb001
# Procedure, shortened: as §1
# 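Note: purified Escherichia coli-expressed rice kinase domain construct.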
SMILES,thermal shift delta Tm (LOC_OS02G45750-cb003),thermal shift delta Tm (LOC_OS02G54510-cb004),thermal shift delta Tm (LOC_OS03G04050-cb001),thermal shift delta Tm (LOC_OS03G12390-cb001),thermal shift delta Tm (LOC_OS03G27990-cb004),thermal shift delta Tm (LOC_OS03G50450-cb001),thermal shift delta Tm (LOC_OS03G50810-cb003),thermal shift delta Tm (LOC_OS04G35114-cb001),thermal shift delta Tm (LOC_OS04G38480-cb003),thermal shift delta Tm (LOC_OS04G41100-cb001),thermal shift delta Tm (LOC_OS04G57630-cb004),thermal shift delta Tm (LOC_OS05G07850-cb002),thermal shift delta Tm (LOC_OS05G16824-cb004),thermal shift delta Tm (LOC_OS05G28520-cb001),thermal shift delta Tm (LOC_OS05G30820-cb001),thermal shift delta Tm (LOC_OS05G43570-cb004),thermal shift delta Tm (LOC_OS06G16330-cb003),thermal shift delta Tm (LOC_OS06G22820-cb001),thermal shift delta Tm (LOC_OS07G06570-cb004),thermal shift delta Tm (LOC_OS07G07230-cb001)
CNC(=O)c1ccccc1Sc1ccc2c(/C=C/c3ccccn3)n[nH]c2c1 [Axitinib],4.92 °C,0.12 °C,0.3 °C,0.31 °C,0.01 °C,0.21 °C,0.35 °C,2.98 °C,0.63 °C,0.65 °C,0.24 °C,5.45 °C,0.17 °C,-0.35 °C,0.45 °C,0.48 °C,2.75 °C,0.73 °C,1.05 °C,0.76 °C
COC(=O)N[C@@H](C)CNc1nccc(-c2cn(C(C)C)nc2-c2cc(Cl)cc(NS(C)(=O)=O)c2F)n1 [Encorafenib (LGX818)],0.44 °C,-0.06 °C,0.22 °C,-0.2 °C,0.34 °C,0.01 °C,0.12 °C,0.62 °C,0.49 °C,1.63 °C,-0.17 °C,5.07 °C,-3.57 °C,0.85 °C,0.58 °C,0.22 °C,1.92 °C,0.46 °C,1.58 °C,0.67 °C
CCn1c(=O)c(-c2ccc(-c3cncs3)cc2Cl)cc2cnc(Nc3ccc(N4CCN(C)CC4)cc3)nc21,1.17 °C,0.43 °C,0.71 °C,-0.41 °C,0.34 °C,1.1 °C,0.27 °C,0.85 °C,0.15 °C,0.58 °C,0.31 °C,1.19 °C,0.07 °C,0.25 °C,0.51 °C,0.24 °C,-0.19 °C,0.67 °C,0.84 °C,0.19 °C
COc1ccc(-c2ccc3c(N4CCOCC4)nc(N4C[C@@H](C)O[C@@H](C)C4)nc3n2)cc1CO,0.16 °C,-0.13 °C,-0.03 °C,0.03 °C,0.02 °C,-0.08 °C,-0.07 °C,0.21 °C,0.34 °C,0.27 °C,-0.55 °C,-0.78 °C,-3.16 °C,0 °C,0.48 °C,0.2 °C,-0.25 °C,0.14 °C,0.51 °C,0.35 °C
Cc1cnc(-c2cnc(NCCNc3ccc(C#N)cn3)nc2-c2ccc(Cl)cc2Cl)[nH]1,1.15 °C and 1.22 °C,0.15 °C and -0.03 °C,0.11 °C and 0.6 °C,0.22 °C and 0.78 °C,0.17 °C and 0.28 °C,-0.06 °C and 0.47 °C,0.98 °C and 1.26 °C,0.11 °C and 0.59 °C,0.39 °C and 1.23 °C,0.54 °C and 0.66 °C,-0.09 °C and 0.72 °C,4.65 °C and 4.93 °C,1.04 °C and 0.06 °C,0.2 °C and 0.82 °C,0.54 °C and 0.26 °C,0.69 °C and 1.04 °C,-0.09 °C and -0.17 °C,0.67 °C and 1.04 °C,0.67 °C and 1.49 °C,0.25 °C and -0.23 °C
Nc1ccc(-c2ccc3ncc4ccc(=O)n(-c5cccc(C(F)(F)F)c5)c4c3c2)cn1 [Torin 2],2.36 °C,-0.06 °C,0.2 °C,0.23 °C,0.43 °C,0.37 °C,0.92 °C,2.97 °C,0.88 °C,0.27 °C,0.09 °C,9.25 °C,2.46 °C,0.76 °C,0.48 °C,0.35 °C,2.11 °C,0.56 °C,1.44 °C,0.3 °C
COc1cc(N2CCN(C)CC2)ccc1Nc1ncc2c(n1)N(C)c1ccccc1C(=O)N2,0.85 °C,0.32 °C,0.17 °C,0.62 °C,0.11 °C,-0.01 °C,0.23 °C,0.35 °C,1.14 °C,0.17 °C,0.23 °C,3.08 °C,-1.75 °C,0.12 °C,0.51 °C,0.36 °C,1.14 °C,0.34 °C,0.21 °C,0.21 °C
